Test systems include MOLT-4 leukemia; SR leukemia; RPMI-8226 leukemia; OVCAR-8 ovarian; OVCAR-5 ovarian; OVCAR-4 ovarian; SK-OV-3 ovarian; IGROV1 ovarian; OVCAR-3 ovarian; HS 578T breast; NCI/ADR-RES ovarian; T-47D breast; BT-549 breast; MDA-MB-435 melanoma; SW-620 colon; MCF7 breast; HCT-116 colon; KM12 colon; HCC-2998 colon.
Holding throughout (assay): NCI-60 one-dose screen, 48 h (100 = growth as untreated, 0 = no growth, -100 = all killed)
Holding throughout (settings): 10 µM unless noted

Several values for one entry are separate records, joined by “and”; a condition that tells them apart may be missing. Equal values may be shown once. About 83,000 compounds went through this panel and 20% of them were active in at least one assay; those are over-represented in the sample as a whole.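 Values shown are percent growth following 48 h exposure of cells in 96-well plates to a single concentration of compound; below 10 was considered active.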 Activity calls are given as the source filed them.

The source of these data is PubChem BioAssay (NCI).

Take `O=C1c2ccccc2C(=O)N1N1CC1c1ccccc1` (stereo unspecified): the growth with MOLT-4 leukemia was 83.5% (inactive); in the experiment with SR leukemia, 77.9% (inactive); in the experiment on RPMI-8226 leukemia it was 101% (inactive); with OVCAR-8 ovarian, 112% (inactive); in the experiment on OVCAR-5 ovarian, 113% (inactive); with OVCAR-4 ovarian, 101% (inactive). The growth with SK-OV-3 ovarian is 102% (inactive); in the experiment on IGROV1 ovarian it was 95.4% (inactive); in the experiment with OVCAR-3 ovarian, 107% (inactive); with HS 578T breast, 112% (inactive); in the experiment on NCI/ADR-RES ovarian it was 104% (inactive); in the experiment on T-47D breast, 89.2% (inactive). Further, the growth was 99% (inactive) with BT-549 breast; 102% (inactive) in the experiment with MDA-MB-435 melanoma; 105% (inactive) in the experiment with SW-620 colon; 84.1% (inactive) with MCF7 breast; 95.4% (inactive) in the experiment with HCT-116 colon; 104% (inactive) in the experiment with KM12 colon.

In the case of `C[C@@]12CCCc3coc(c31)C(=O)c1cc3c(cc12)C(=O)C1=C(NCCS1(=O)=O)C3=O`, the growth with MOLT-4 leukemia was -31.5% (active); in the experiment on SR leukemia, -13.3% (active); in the experiment on RPMI-8226 leukemia it was -30.4% (active); in the experiment with OVCAR-8 ovarian, -13.1% (active); in the experiment on OVCAR-5 ovarian, -28.3% (active); with OVCAR-4 ovarian, -89.3% (active). In addition, the growth was -12.6% (active) in the experiment on SK-OV-3 ovarian; -23.9% (active) with IGROV1 ovarian; -47.2% (active) in the experiment on OVCAR-3 ovarian; -12.3% (active) with HS 578T breast; 81.5% (inactive) in the experiment on NCI/ADR-RES ovarian; -45.9% (active) in the experiment with T-47D breast. The growth was -51.7% (active) with BT-549 breast; -83.5% (active) in the experiment with MDA-MB-435 melanoma; -43.8% (active) in the experiment with SW-620 colon; -54.1% (active) in the experiment on MCF7 breast; -16.5% (active) in the experiment on HCT-116 colon; 4.16% (active) in the experiment on KM12 colon.

As for `Cc1cc[n+](CCc2ccccc2)cc1`, the growth was 90.4% (inactive) and 101% (inactive) with MOLT-4 leukemia; 101% (inactive) in the experiment on SR leukemia; 115% (inactive) in the experiment on RPMI-8226 leukemia; 95.7% (inactive) and 99.1% (inactive) with OVCAR-8 ovarian; 88.3% (inactive) and 116% (inactive) with OVCAR-5 ovarian; 90.3% (inactive) and 104% (inactive) with OVCAR-4 ovarian. In addition, the growth is 116% (inactive) and 115% (inactive) in the experiment on SK-OV-3 ovarian; 94.7% (inactive) and 82.5% (inactive) in the experiment on IGROV1 ovarian; 104% (inactive) and 118% (inactive) in the experiment with OVCAR-3 ovarian; 105% (inactive) with HS 578T breast; 91.2% (inactive) and 111% (inactive) in the experiment on NCI/ADR-RES ovarian; 95.4% (inactive) and 101% (inactive) with T-47D breast. The growth in the experiment on BT-549 breast was 104% (inactive) and 107% (inactive); in the experiment with MDA-MB-435 melanoma, 102% (inactive) and 104% (inactive); in the experiment with SW-620 colon, 101% (inactive) and 117% (inactive); with MCF7 breast, 101% (inactive) and 104% (inactive); in the experiment with HCT-116 colon it was 91.2% (inactive) and 103% (inactive); in the experiment on KM12 colon it was 105% (inactive) and 107% (inactive).

For `CCCC1CCCCC12C(=O)NC(=O)NC2=O` (stereo unspecified), the growth with MOLT-4 leukemia is 110% (inactive) and 97.1% (inactive); in the experiment with SR leukemia, 91.8% (inactive); with RPMI-8226 leukemia, 95.9% (inactive); in the experiment with OVCAR-8 ovarian it was 107% (inactive) and 103% (inactive); in the experiment on OVCAR-5 ovarian, 97.8% (inactive) and 107% (inactive); with OVCAR-4 ovarian it was 94.1% (inactive) and 104% (inactive). The growth was 94.7% (inactive) and 106% (inactive) with SK-OV-3 ovarian; 111% (inactive) in the experiment on IGROV1 ovarian; 106% (inactive) and 105% (inactive) in the experiment on OVCAR-3 ovarian; 91.8% (inactive) and 106% (inactive) with HS 578T breast; 99.6% (inactive) and 104% (inactive) in the experiment with NCI/ADR-RES ovarian; 93.2% (inactive) and 87.8% (inactive) in the experiment with T-47D breast. Besides, the growth in the experiment on BT-549 breast was 112% (inactive) and 98.9% (inactive); in the experiment on MDA-MB-435 melanoma it was 99.1% (inactive) and 108% (inactive); with SW-620 colon, 94.9% (inactive) and 106% (inactive); with HCT-116 colon, 109% (inactive) and 94.4% (inactive); in the experiment on HCC-2998 colon, 103% (inactive) and 96.6% (inactive); in the experiment with KM12 colon it was 98.1% (inactive) and 107% (inactive).

Take `COc1ccn(C)c(=O)c1C#N`: the growth with MOLT-4 leukemia is 106% (inactive); in the experiment with SR leukemia it was 90% (inactive); with RPMI-8226 leukemia, 102% (inactive); in the experiment with OVCAR-8 ovarian, 96.3% (inactive); in the experiment on OVCAR-5 ovarian, 105% (inactive); in the experiment with OVCAR-4 ovarian, 114% (inactive). For the same molecule, the growth in the experiment with SK-OV-3 ovarian was 91.9% (inactive); with IGROV1 ovarian, 98.7% (inactive); in the experiment on OVCAR-3 ovarian it was 93.8% (inactive); with HS 578T breast, 105% (inactive); in the experiment on NCI/ADR-RES ovarian, 102% (inactive); with T-47D breast it was 81.6% (inactive). The growth with BT-549 breast is 103% (inactive); with MDA-MB-435 melanoma it was 107% (inactive); in the experiment with SW-620 colon, 94.1% (inactive); in the experiment on MCF7 breast it was 93% (inactive); with HCT-116 colon, 97% (inactive); in the experiment on KM12 colon, 96.6% (inactive).

With `CCN(CC)CCn1c(=O)n(C)c2ccccc21`, the growth with MOLT-4 leukemia is 104% (inactive); in the experiment on SR leukemia, 99.3% (inactive); in the experiment with RPMI-8226 leukemia, 113% (inactive); in the experiment on OVCAR-8 ovarian, 101% (inactive); in the experiment with OVCAR-5 ovarian, 117% (inactive); in the experiment with OVCAR-4 ovarian, 109% (inactive). The growth in the experiment on SK-OV-3 ovarian is 106% (inactive); in the experiment on IGROV1 ovarian, 109% (inactive); with OVCAR-3 ovarian it was 106% (inactive); in the experiment with HS 578T breast, 95.5% (inactive); with NCI/ADR-RES ovarian, 101% (inactive); in the experiment with T-47D breast it was 109% (inactive). Further, the growth was 124% (inactive) with BT-549 breast; 105% (inactive) with MDA-MB-435 melanoma; 105% (inactive) in the experiment on SW-620 colon; 102% (inactive) with MCF7 breast; 111% (inactive) in the experiment on HCT-116 colon; 99.8% (inactive) with KM12 colon.

For the molecule `CCCCCCCCCCCCCCCC[N+](C)(C)C`, the growth is -52.4% (active) in the experiment on MOLT-4 leukemia; -54.9% (active) and -48.6% (active) in the experiment on SR leukemia; -14.9% (active) and -9.1% (active) in the experiment with RPMI-8226 leukemia; 0.0915% (active) in the experiment on OVCAR-8 ovarian; -4.82% (active) in the experiment with OVCAR-5 ovarian; -34.5% (active) and 17.2% (inactive) in the experiment on OVCAR-4 ovarian. Moreover, the growth was -55.5% (active) and 11% (inactive) with SK-OV-3 ovarian; -64% (active) and -56.6% (active) in the experiment on IGROV1 ovarian; -85.4% (active) and -1.42% (active) in the experiment with OVCAR-3 ovarian; -24.3% (active) and 2.19% (active) in the experiment with HS 578T breast; 51.9% (inactive) and 82.5% (inactive) in the experiment with NCI/ADR-RES ovarian; 4.4% (active) and -13.9% (active) in the experiment with T-47D breast. The growth with BT-549 breast was -76% (active) and -41.5% (active); in the experiment on MDA-MB-435 melanoma it was -70.1% (active) and 7.38% (active); in the experiment on SW-620 colon, -92.5% (active) and 8.75% (active); with HCT-116 colon, -72% (active) and 4.21% (active); with HCC-2998 colon, -91% (active) and 20.9% (inactive); in the experiment on KM12 colon, -83% (active) and -93.1% (active).
